# PubChem BioAssay
# Results filed as inconclusive are left out. The source made the active and inactive calls.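 The calls were made as follows, unless noted: active = inhibition above 54%, about 3 SD of non-fluorescent compounds; inactive = the rest.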
# Tests used:
# [1] = yeast TOR pathway RPL19A-GFP modulators, primary screen, cell-based, S. cerevisiae, multiplex flow cytometry (AID 1862; in the data active = percent of DMSO control GFP below about 86%;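 also: lower values mimic rapamycin by blocking the RPL19A rise seen in DMSO cells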); settings: S. cerevisiae RPL19A-GFP strain, flow cytometry fluorescence, 3 h; at 10 µM; stronger effect = lower value
# [2] = modulators of MEP2-GFP levels in yeast, primary screen, S. cerevisiae, multiplex flow cytometry (AID 1867;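 active = GFP response, as percent of the DMSO control, above the screen-wide mean plus 3 SD, about 139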;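 also: median GFP channel fluorescence of barcode-gated MEP2-GFP cells measured by flow cytometry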); settings: S. cerevisiae MEP2-GFP strain, 3 h, at 10 µM, stronger effect = higher value, 100% means same as DMSO wells
# [3] = modulators of CIT2-GFP expression in yeast, primary screen, S. cerevisiae, GFP fusion, multiplex flow cytometry (AID 1870;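 active = percent response above a set limit, the screen-wide mean plus 3 SD, cut at about 130% in these data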;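 also: barcoded CIT2-GFP strain pooled with four other GFP strains with rapamycin as positive control; median GFP fluorescence per well over plate mean of DMSO wells so 100% = DMSO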); settings: 3 h, at 10 µM, stronger effect = higher value
# [4] = modulators of LAP4-GFP expression in yeast, primary screen, S. cerevisiae, multiplex flow cytometry (AID 1873;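 active = GFP signal, as percent of the solvent control, above the screen mean plus 3 SD, about 149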); settings: 3 h, at 10 µM, stronger effect = higher value
# [5] = modulators of AGP1-GFP expression in yeast TOR pathway, primary screen, cell-based, multiplex flow cytometry, S. cerevisiae (AID 1887;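 active = GFP signal above the screen-wide mean plus 3 SD, that is over about 124.5% of the solvent control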;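 also: AGP1-GFP fusion strain of S. cerevisiae within a five-strain barcoded multiplex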); settings: 3 h, at 10 µM, stronger effect = higher value
# [6] = inhibitors of CD8+ T cell-vesicle binding, pilot screen, LFA-1/ICAM-1 modulator project, MLPCN validation set, flow cytometry (AID 2523;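 active = response below a set limit, under 55% cells CD8-positive and vesicle-bound, and CD8 cells' 90th-percentile brightness under 279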;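 as to vesicle binding response: mean PE anti-B7-1 fluorescence of CD8+ cells relative to row control; 100% = QL9-loaded vesicles with DMSO vehicle in the same plate row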); settings: 2C mouse CD8+ T cells, at 7 µM, stronger effect = lower value; double positive events: measured here: CD8+/vesicle+ event percentage
# [7] = target: Integrin beta-1 (Homo sapiens) + Integrin alpha-4 (Homo sapiens) (UniProt P13612+P05556); experiment: inhibition of HUTS-21 binding to VLA-4, pilot screen, VLA-4 allosteric modulator project, U937 cells, HUTS-21 mAb, flow cytometry, validation set (AID 2674;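 active = inhibition above 50%, about 3 SD of the validation set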;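 also: antibody binding induced by the VLA-4 ligand LDV present at three times its Kd; 0% = LDV ligand with antibody and no compound and 100% = antibody without LDV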); settings: HUTS-21 LIBS mAb binding, at 6.7 µM, stronger effect = higher value, binding induced by LDV ligand
# Sequence of Integrin beta-1 (Homo sapiens) + Integrin alpha-4 (Homo sapiens) (P05556 whole entry, looked up): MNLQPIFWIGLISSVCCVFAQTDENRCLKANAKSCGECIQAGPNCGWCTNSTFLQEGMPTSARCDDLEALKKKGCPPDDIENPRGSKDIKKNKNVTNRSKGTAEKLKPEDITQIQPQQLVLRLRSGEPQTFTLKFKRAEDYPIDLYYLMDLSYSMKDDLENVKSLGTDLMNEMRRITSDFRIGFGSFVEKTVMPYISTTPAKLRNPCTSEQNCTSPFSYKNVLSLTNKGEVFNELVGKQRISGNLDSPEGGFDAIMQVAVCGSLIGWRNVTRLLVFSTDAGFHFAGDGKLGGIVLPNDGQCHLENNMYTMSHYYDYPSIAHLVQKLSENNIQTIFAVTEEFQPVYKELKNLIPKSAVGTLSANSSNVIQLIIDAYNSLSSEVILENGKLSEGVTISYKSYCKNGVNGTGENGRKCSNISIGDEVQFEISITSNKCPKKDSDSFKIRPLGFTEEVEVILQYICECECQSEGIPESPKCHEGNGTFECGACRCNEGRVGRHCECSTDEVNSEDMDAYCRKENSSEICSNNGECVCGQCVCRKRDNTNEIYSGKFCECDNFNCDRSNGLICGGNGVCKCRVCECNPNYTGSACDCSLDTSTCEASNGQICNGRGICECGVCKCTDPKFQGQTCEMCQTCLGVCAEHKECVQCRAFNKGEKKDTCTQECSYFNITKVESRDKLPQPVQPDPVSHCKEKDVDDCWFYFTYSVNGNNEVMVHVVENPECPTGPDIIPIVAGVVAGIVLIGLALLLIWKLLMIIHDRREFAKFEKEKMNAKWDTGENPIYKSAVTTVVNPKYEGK
# Sequence of Integrin beta-1 (Homo sapiens) + Integrin alpha-4 (Homo sapiens) (P13612 whole entry, looked up): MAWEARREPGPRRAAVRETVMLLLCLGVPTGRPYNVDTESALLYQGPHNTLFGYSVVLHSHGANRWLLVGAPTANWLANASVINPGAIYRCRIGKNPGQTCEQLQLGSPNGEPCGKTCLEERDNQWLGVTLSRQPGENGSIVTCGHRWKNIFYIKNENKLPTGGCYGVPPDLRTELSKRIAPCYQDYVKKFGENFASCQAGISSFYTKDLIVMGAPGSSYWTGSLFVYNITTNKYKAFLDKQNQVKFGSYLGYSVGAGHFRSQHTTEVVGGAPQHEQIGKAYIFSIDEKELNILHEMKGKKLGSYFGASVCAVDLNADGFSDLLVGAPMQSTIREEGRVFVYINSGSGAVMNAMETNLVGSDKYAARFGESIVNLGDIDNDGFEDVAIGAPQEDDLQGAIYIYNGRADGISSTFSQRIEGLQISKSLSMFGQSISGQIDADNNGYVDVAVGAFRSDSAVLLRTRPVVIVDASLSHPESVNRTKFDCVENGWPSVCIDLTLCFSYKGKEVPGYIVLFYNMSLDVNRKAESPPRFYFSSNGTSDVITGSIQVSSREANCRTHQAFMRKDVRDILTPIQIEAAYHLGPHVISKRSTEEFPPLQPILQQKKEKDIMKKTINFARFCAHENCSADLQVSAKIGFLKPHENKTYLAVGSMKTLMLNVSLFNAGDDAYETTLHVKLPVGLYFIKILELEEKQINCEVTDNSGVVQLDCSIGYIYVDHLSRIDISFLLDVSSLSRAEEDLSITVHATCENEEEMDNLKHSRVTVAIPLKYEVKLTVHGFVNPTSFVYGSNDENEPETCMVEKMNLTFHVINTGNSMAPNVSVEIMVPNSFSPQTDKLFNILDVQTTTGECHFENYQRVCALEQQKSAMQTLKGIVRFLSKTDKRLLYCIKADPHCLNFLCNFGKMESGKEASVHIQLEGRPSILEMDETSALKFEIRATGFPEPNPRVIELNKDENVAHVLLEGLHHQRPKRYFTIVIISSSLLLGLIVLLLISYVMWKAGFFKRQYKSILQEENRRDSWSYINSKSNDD
# [8] = superoxide lowering in aged yeast cells, pilot screen, validation compound set (AID 2706;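 active = superoxide response below 65% of plate, a cut near 3 SD across the whole screen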;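 also: yeast exposed to compound for one week at 30 degrees C before staining; 100% = mean of all compound wells on the same plate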); settings: S. cerevisiae aging, superoxide DHE fluorescence; at 10 µM; stronger effect = lower value
# [9] = target: Beta-adrenergic receptor kinase 1 (Homo sapiens) (UniProt P25098); experiment: GRK2 binders displacing RNA aptamer, biochemical, validation, human GRK2, bead flow cytometry (AID 488806;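 active = aptamer binding inhibition above 30%, about 3 SD of noise from non-fluorescent compounds; inactive = inhibition at or below 30%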); settings: bead-bound GRK2, FAM-aptamer displacement, at 10 µM, stronger effect = higher value
# Sequence of Beta-adrenergic receptor kinase 1 (Homo sapiens) (P25098 whole entry, looked up): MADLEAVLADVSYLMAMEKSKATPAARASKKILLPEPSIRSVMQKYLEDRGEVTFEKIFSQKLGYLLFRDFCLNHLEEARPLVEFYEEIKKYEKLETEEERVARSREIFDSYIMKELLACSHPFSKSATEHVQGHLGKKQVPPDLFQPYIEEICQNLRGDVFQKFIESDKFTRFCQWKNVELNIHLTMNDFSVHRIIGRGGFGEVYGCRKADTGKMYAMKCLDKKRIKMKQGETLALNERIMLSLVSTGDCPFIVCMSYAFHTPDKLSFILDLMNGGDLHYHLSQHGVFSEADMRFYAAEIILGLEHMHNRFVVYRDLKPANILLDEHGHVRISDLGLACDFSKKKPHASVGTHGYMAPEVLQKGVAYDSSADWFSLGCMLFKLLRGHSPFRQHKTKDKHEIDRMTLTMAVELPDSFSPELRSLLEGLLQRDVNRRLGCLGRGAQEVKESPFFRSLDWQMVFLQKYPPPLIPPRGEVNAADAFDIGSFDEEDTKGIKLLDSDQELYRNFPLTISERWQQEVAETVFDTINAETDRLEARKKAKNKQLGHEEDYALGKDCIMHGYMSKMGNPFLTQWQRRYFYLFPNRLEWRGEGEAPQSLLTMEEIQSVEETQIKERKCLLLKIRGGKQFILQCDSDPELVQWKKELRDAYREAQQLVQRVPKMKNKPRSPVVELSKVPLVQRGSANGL
# [10] = target: Beta-2 adrenergic receptor (Homo sapiens) (UniProt P07550); experiment: beta2AR agonists driving receptor internalization, pilot screen, cell-based, FAP fluorogen, flow cytometry, validation set (AID 504459;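 active = percent response above 42, roughly 3 SD of non-fluorescent test compounds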;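 also: agonist-driven loss of surface beta2AR via internalization measured by FAP dye flow cytometry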); settings: Am2.2-beta2AR cells, FAP surface receptor flow cytometry; at 10 µM; stronger effect = higher value
# Sequence of Beta-2 adrenergic receptor (Homo sapiens) (P07550 whole entry, looked up, the tested form may be a part): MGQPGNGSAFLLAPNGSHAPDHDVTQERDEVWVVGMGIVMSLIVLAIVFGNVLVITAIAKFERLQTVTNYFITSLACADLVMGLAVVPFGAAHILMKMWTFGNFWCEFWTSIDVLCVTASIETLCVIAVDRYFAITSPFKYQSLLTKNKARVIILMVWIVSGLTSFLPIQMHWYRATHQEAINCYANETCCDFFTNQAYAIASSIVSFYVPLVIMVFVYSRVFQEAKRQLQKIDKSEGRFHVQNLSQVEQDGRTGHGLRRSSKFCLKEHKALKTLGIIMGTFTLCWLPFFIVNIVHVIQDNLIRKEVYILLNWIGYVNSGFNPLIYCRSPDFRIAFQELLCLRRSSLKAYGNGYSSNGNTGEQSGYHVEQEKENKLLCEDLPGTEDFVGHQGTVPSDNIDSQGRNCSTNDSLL
# [11] = target: AP-2 complex subunit beta (Homo sapiens) (UniProt P63010); experiment: inhibitors of arrestin peptide binding to AP2, pilot screen, biochemical, validation set, GST-AP2 beads, flow cytometry (AID 504541); settings: FITC arrestin peptide, at 10 µM, stronger effect = higher value, AP2 beta2 appendage fragment, R879A mutant;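 also: AP2 carries R879A mutation and is captured from E. coli lysate; bead-bound FITC arrestin peptide fluorescence measuring arrestin peptide binding to AP2; 0% = DMSO wells and 100% = excess unlabeled arrestin peptide control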
# Sequence of AP-2 complex subunit beta (Homo sapiens) (P63010 whole entry, looked up, the tested form may be a part, one chain of several): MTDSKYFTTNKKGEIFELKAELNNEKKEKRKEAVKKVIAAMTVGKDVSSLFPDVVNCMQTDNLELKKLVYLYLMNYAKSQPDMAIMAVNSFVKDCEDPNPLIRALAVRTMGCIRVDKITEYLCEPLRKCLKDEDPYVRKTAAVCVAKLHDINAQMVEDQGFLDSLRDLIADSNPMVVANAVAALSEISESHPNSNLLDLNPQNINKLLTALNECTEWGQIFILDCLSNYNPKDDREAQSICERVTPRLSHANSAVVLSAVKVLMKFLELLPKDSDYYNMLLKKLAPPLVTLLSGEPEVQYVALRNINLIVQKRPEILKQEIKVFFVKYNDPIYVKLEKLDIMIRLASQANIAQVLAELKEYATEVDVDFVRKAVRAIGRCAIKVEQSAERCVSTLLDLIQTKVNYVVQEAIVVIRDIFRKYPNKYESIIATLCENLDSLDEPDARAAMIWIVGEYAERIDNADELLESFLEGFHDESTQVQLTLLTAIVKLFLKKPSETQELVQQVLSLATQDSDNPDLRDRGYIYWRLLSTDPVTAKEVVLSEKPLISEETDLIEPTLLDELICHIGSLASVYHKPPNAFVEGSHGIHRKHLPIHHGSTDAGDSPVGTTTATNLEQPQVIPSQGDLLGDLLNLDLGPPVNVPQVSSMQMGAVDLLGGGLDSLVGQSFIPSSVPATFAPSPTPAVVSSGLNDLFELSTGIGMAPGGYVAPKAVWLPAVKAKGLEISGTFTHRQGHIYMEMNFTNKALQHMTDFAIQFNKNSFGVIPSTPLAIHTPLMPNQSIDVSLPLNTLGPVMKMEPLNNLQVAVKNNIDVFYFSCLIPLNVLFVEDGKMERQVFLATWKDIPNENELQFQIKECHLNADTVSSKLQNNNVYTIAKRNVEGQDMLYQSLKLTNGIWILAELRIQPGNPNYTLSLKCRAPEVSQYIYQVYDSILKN
# [12] = yeast V-ATPase proton transport modulators, S. cerevisiae, pHLuorin, HTS validation (AID 504600; in the data active = response above about 15%;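 also: plate controls were DMSO for no effect and reference compound for full effect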); settings: S. cerevisiae pHLuorin cytosolic pH, at 10 µM, stronger effect = higher value
# [13] = tested on: anti-desmoglein-3 scFv antibody binding to human DSG3; experiment: inhibitors of anti-DSG3 scFv binding to DSG3, pilot screen, biochemical, validation compound set, bead-based, flow cytometry (AID 588368;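 active = binding below the plate cutoff, the plate median minus 3 SD, with a reading above zero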;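 also: signal is the median channel fluorescence of bead-bound GFP antibody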); settings: Protein G beads, DSG3-Fc, scFv-GFP binding, at 10 µM, stronger effect = lower value
# [14] = inhibitors of fungal efflux pumps CDR1, CDR2, MDR1, pilot screen, validation compound set, multiplex, phenotypic (AID 588506;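 active = efflux inhibition above 0.42, the validation set average plus 4 SD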;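 also: Nile Red retained in cells so higher fluorescence means more efflux inhibition; 0 = negative control wells and 1 = enniatin B 25 µM full block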); settings: S. cerevisiae pump-expressing triplex, Nile Red efflux flow cytometry; at 10 µM; stronger effect = higher value; the pumps come from Candida albicans
# [15] = target: ATP-binding cassette sub-family B member 6 (Homo sapiens) (UniProt Q9NP58); experiment: ABCB6 transporter inhibitors, pilot screen, K562-ABCB6 cells, flow cytometry, validation set (AID 588550;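 active = inhibition above the screen-wide mean plus 3 SD, about 51%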;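 also: 0% = DMSO wells and 100% = benzethonium chloride 70 µM positive control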); settings: K562-ABCB6 porphyrin accumulation, 1 h, at 10 µM, stronger effect = higher value
# Sequence of ATP-binding cassette sub-family B member 6 (Homo sapiens) (Q9NP58 whole entry, looked up): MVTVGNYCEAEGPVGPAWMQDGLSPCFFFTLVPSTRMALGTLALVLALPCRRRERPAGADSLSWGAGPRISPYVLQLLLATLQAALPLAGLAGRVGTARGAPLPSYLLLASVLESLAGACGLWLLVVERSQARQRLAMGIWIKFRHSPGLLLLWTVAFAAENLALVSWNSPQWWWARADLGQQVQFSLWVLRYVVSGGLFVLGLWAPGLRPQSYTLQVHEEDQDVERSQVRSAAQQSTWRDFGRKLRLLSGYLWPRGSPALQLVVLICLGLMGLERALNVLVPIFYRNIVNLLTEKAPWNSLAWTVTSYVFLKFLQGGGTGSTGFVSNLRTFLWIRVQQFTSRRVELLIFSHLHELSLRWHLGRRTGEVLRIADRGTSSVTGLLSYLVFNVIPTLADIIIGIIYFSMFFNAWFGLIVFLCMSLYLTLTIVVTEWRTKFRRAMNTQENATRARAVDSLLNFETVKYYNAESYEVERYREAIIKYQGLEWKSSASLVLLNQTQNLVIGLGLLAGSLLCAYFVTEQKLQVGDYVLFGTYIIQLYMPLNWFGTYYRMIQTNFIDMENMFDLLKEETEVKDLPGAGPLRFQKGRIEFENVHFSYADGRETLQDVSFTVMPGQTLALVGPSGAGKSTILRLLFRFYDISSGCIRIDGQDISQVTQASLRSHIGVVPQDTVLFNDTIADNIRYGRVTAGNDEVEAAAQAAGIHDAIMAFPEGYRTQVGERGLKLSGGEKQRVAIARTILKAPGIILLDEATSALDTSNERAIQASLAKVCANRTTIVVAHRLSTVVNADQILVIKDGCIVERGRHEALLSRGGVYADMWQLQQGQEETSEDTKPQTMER
# [16] = promoters of myeloid differentiation in arrested cells, primary screen, cell-based, GFP/MAC1 double positive, flow cytometry, validation set (AID 588685;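 active = differentiation response of at least 50%, scaled between solvent and reference control, from cells with both markers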;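 also: compound exposure lasts four days before antibody staining and flow analysis; 0% = DMSO wells and 100% = 5 µM fulvestrant positive control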); settings: ER-HoxA9 marrow cells, stronger effect = higher value, normalized: vehicle 0, fulvestrant 100
SMILES,percent of DMSO control GFP [1],GFP response vs DMSO [2],percent response of DMSO control [3],GFP response vs DMSO [4],"GFP response, % of DMSO [5]",double positive events [6] [%],vesicle binding response [6],inhibition [7],superoxide response (% of plate) [8],aptamer binding inhibition [9],response [10],inhibition [11],response [12],binding (% of control) [13],efflux inhibition (fraction of control) [14],inhibition [15],differentiation response [16]
COc1ccc(OC(C)C(=O)Nc2ccc([N+](=O)[O-])cc2)cc1 (stereo not drawn),102% (inactive),107% (inactive),99.7% (inactive),114% (inactive),97.5% (inactive),65.7,249% (inactive),0.25% (inactive),103% (inactive),-3% (inactive),1.65% (inactive),-7.72% (inactive),3.86% (inactive),103% (inactive),-0.21 (inactive),5% (inactive),13% (inactive)
Cc1oncc1C(=O)Nc1ccc(C(F)(F)F)cc1,95.7% (inactive),98.6% (inactive),101% (inactive),124% (inactive),105% (inactive),57.4,171% (inactive),3.99% (inactive),101% (inactive),10% (inactive),-21.8% (inactive),-2.96% (inactive),6.73% (inactive),96% (inactive),-0.04 (inactive),-7% (inactive),-4.99% (inactive)
Nc1nc(Cl)nc2c1ncn2[C@H]1C[C@H](O)[C@@H](CO)O1,99.2% (inactive),102% (inactive),106% (inactive),104% (inactive),114% (inactive),63.3,225% (inactive),0.59% (inactive),86.7% (inactive),7% (inactive),-24.5% (inactive),27.9% (inactive),2.75% (inactive),103% (inactive),0 (inactive),-1% (inactive),-9.91% (inactive)
Nc1cnn(C2OC(CO)C(O)C2O)c(=O)n1 (stereo not drawn),102% (inactive),108% (inactive),100% (inactive),102% (inactive),99.4% (inactive),63.4,463% (inactive),-13.9% (inactive),99.1% (inactive),3% (inactive),-1.33% (inactive),1.7% (inactive),0.15% (inactive),97.7% (inactive),0.11 (inactive),0% (inactive),-8.55% (inactive)
COC(=O)C1[C@H]2C(=O)N(Cc3cccs3)C[C@]23C=C[C@H]1O3 (stereo partly drawn),105% (inactive),90.9% (inactive),105% (inactive),80.2% (inactive),99.5% (inactive),58.4,194% (inactive),28.6% (inactive),98.1% (inactive),2% (inactive),-4.45% (inactive),-9.57% (inactive),2.19% (inactive),95% (inactive),0.3 (inactive),6% (inactive),14.9% (inactive)
COc1cc2c(cc1OC)C(c1ccc(-c3cc(Cl)ccc3Cl)o1)=NCC2,102% (inactive),109% (inactive),101% (inactive),75.2% (inactive),79.3% (inactive),59.5,228% (inactive),-53.7% (inactive),97.5% (inactive),5% (inactive),60.6% (active),17.6% (inactive),2.96% (inactive),101% (inactive),0.3 (inactive),3% (inactive),-26.4% (inactive)
CC(C)(C)c1ccc(/C=C/C(=O)N2CCCCC2)cc1,96.1% (inactive),103% (inactive),78.7% (inactive),116% (inactive),97.7% (inactive),59.2,150% (inactive),10.5% (inactive),98.8% (inactive),1% (inactive),46.6% (active),3.48% (inactive),-0.06% (inactive),98.4% (inactive),0.26 (inactive),8% (inactive),8.8% (inactive)
C/C=C/c1ccc(OCCCCN2CC(C)CC(C)C2)c(OC)c1 (stereo not drawn),102% (inactive),107% (inactive),106% (inactive),96.6% (inactive),97.2% (inactive),58.6,52.4% (inactive),8.88% (inactive),104% (inactive),-1% (inactive),-1.02% (inactive),39.6% (inactive),-3.37% (inactive),99.7% (inactive),0.02 (inactive),-10% (inactive),-1.71% (inactive)
O=C(/C=C/c1ccc(F)cc1)NC(=S)N1CCCCC1c1cccnc1 (stereo not drawn),103% (inactive),106% (inactive),112% (inactive),117% (inactive),112% (inactive),56.7,165% (inactive),-3.67% (inactive),92.2% (inactive),82% (active),-15.6% (inactive),1.74% (inactive),5.24% (inactive),104% (inactive),-0.13 (inactive),-5% (inactive),-4.99% (inactive)
